Results from PubChem BioAssay AID2315 (National Center for Advancing Translational Sciences (NCATS), 2010).
Values joined by “and” are separate entries in the source; they are usually repeats but may differ in a detail not shown here. Equal entries are not always repeated. Out of some 290,000 compounds screened, about 27,000 (9.3%) were called active. Cut-off read from the data, not from the text of the source: active = inhibition mostly above about 28% (no sharp cut-off); inactive = mostly below about 43%. The full list was thinned out, with actives kept by preference.

Experiment: A qHTS for Small Molecule Inhibitors of Shiga Toxin; for inhibition: 0% is about no effect
Conditions: Vero cells, Shiga toxin protein synthesis inhibition reporter; at 38.7 µM, stronger effect = higher value

| Compound | inhibition |
| --- | --- |
| CCN1CCN(C2CCCCC2NS(=O)(=O)c2ccc(Cl)cc2)CC1 (stereo not drawn) | -12.5% (inactive) |
| CC(C)=N/N=C1/NC(=O)C(Cc2ccccc2)S1 (stereo not drawn) | -7.41% (inactive) |
| O=C1C(=O)N(CCCN2CCOCC2)C(c2ccc([N+](=O)[O-])cc2)/C1=C(\O)c1ccc2c(c1)OCCO2 (stereo not drawn) | 22.5% (inactive) |
| CC(C)CC(CCc1ccccc1)OS(N)(=O)=O (stereo not drawn) | 7.41% (inactive) |
| COc1ccc(C(=O)CC(=O)c2ccc(C)cc2)c(O)c1 | 5.12% (inactive) |
| CC(=O)N1CC(=O)N(CC(=O)Nc2ccc(Br)cc2)C1=S | -1.67% (inactive) |
| O=C(Nc1ccc2c(c1)OCCO2)c1ccc(Cl)c(S(=O)(=O)N2CCCCC2)c1 | 147% (active) |
| COc1cccc(N(CC(=O)NC2CCCCCC2)S(=O)(=O)c2ccccc2)c1 | -29.3% (inactive) |
| CC1(C(=O)NCCc2c[nH]c3ccccc23)C=CC2(CCCCC2)N1C(=O)c1ccccc1 (stereo not drawn) | 14.3% (inactive) |
| Cc1ccc(C(=O)Nc2nnc(-c3ccncc3)s2)o1 | -10.6% (inactive) |
| CCN(Cc1ccccc1)C(=O)CCS(=O)(=O)c1ccc2c(c1)oc(=O)n2C | 0.994% (inactive) |
| COc1ccc(NC(=O)c2cnc(NS(=O)(=O)c3ccccc3)nc2)cc1 | -13.6% (inactive) |
| COc1ccc(Cc2n[nH]c(=S)n2NC(=O)Nc2ccc(C)cc2)cc1 | 63.4% (active) |
| O=C(c1cccs1)N1CCCC(c2nc(-c3ccc(F)cc3)no2)C1 (stereo not drawn) | 82.3% (active) |
| O=C(CCC(=O)N/N=C/c1ccc(Br)o1)N/N=C/c1ccc(Br)o1 | 5.62% (inactive) |
| Cc1cccc(OCC(=O)Nc2ccc(C(=O)O)cc2NC(=O)COc2cccc(C)c2)c1 | -5.8% (inactive) |
| CCN(CC(=O)N1CCCC1)S(=O)(=O)c1ccc(F)cc1 | -4.28% (inactive) |
| Cc1ccc(-c2nc3ccccc3[nH]2)cc1NC(=O)c1sc2ccccc2c1Cl | -6.19% (inactive) |
| Cc1ccc(-n2ncc(C(=O)NC3CC3)c2C2CCN(C(=O)OC(C)(C)C)CC2)c(C)c1 | 16.2% (inactive) |
| O=C(Nc1ccccc1-c1ccccc1)c1cccs1 | -12.5% (inactive) |
| CCCCN1Cc2c(nc3cc(-c4ccccc4)[nH]n3c2=O)C1=O | 2.49% (inactive) |
| CCC(C(=O)NC1CCCCC1)N(C(=O)c1snc(C(N)=O)c1N)c1ccc(OC)cc1OC (stereo not drawn) | 16.5% (inactive) |
| C=CCn1c(SCC(=O)NCCCO)nc2sc3c(c2c1=O)CCC3 | 8.99% (inactive) |
| Cc1cc(C)nc(N/N=C/c2ccncc2)n1 | -5.35% (inactive) |
| N#Cc1ccc(-c2nc3cc(C#N)c(C#N)cc3nc2-c2ccccc2)cc1C#N | 56.6% (active) |

| Compound | inhibition |
| --- | --- |
| O=C(NNS(=O)(=O)c1ccc(F)cc1)c1ccc([N+](=O)[O-])cc1Cl | 30.1% (inactive) |
| COc1ccc(C(=O)N2CCCN(C)CC2)c(OC)c1 | -2.8% (inactive) |
| CCN1C(=S)N[C@@H](c2cccc(C(F)(F)F)c2)C(C(=O)OC)=C1C | -10.1% (inactive) |
| NC(=O)c1cc(S(=O)(=O)NCCCc2ccco2)cs1 | 19.4% (inactive) |
| Cc1ccc(C)c(NC(=S)NNC(=S)Nc2ccc(C(C)C)cc2)c1 | 50.1% (active) |
| COc1cc(NC(=O)c2cccnc2SC)cc(OC)c1 | 10.8% (inactive) |
| COCC1CCCN(Cc2cn[nH]c2-c2cc3ccccc3o2)C1 (stereo not drawn) | 56.9% (inactive) |
| CCOC(=O)N1CCN(CC(=O)Nc2cc(C)nn2-c2nc3ccccc3s2)CC1 | -4.88% (inactive) |
| CCC(C)(C)NC(=O)C(c1ccc(OC)cc1)N(C(=O)CCC(=O)Nc1cc(C)on1)c1ccc(OC)cc1OC (stereo not drawn) | 8.4% (inactive) |
| CCOC(=O)N1CCN(C(=O)c2ccc3c(=O)n(CCc4ccc(OC)c(OC)c4)c(=O)[nH]c3c2)CC1 | -3.86% (inactive) |
| COc1cc2c(cc1OC)C(c1ccccc1Br)NC(=O)C2 (stereo not drawn) | -13.7% (inactive) |
| Cc1noc(C)c1-c1ccc2ncnc(NC(C)c3ccco3)c2c1 (stereo not drawn) | 30.2% (inactive) |
| O=C(N/N=C/c1ccccn1)C12CC3CC(CC(C3)C1)C2 | 0% (active) |
| Cc1nn2cc(-c3ccc(Cl)cc3)cnc2c1Br | 38.8% (active) |
| OC(c1nnc(-c2ccccc2)o1)c1cccs1 (stereo not drawn) | 111% (active) |
| CCN1C(=O)/C(=C2/Sc3ccccc3N2CCCS(=O)(=O)O)SC1=S | 13.4% (inactive) and -2.41% (inactive) |
| Cc1csc(NC(=S)Nc2cccc(Cl)c2)n1 | 126% (active) |
| O=C1OCCN1C(=O)[C@H]1[C@H](c2ccc(Cl)cc2)C(c2cccc(Cl)c2)=NN1c1ccc(Br)cc1 | inactive |
| CCOCCCn1c(SCC(=O)Nc2cc(OC)ccc2OC)nc2ccccc2c1=O | -1.05% (inactive) |
| Cc1cccc(OCC(=O)NCCCNC(=O)c2ccccn2)c1 | -11.4% (inactive) |
| CNC(=O)c1cc2c(ccc3ccccc32)oc1=N | 30.1% (inactive) |
| CS(=O)(=O)N(Cc1ccccc1)c1ccc(C(=O)NN=C2CCCCCC2)cc1 | 0.281% (inactive) |
| CN(Cc1ccccc1)C(=O)C(=O)c1cn(CC(=O)N2CCCC2)c2ccccc12 | 5.26% (inactive) |
| CCSc1nnc(SCC(=O)NNC(=O)c2ccccc2F)s1 | -24.4% (inactive) |
| Cc1c(C(=O)N2CC(C)OC(C)C2)sc2nc(-c3ccccc3)cn12 (stereo not drawn) | 64.7% (active) |

| Compound | inhibition |
| --- | --- |
| COc1ccc(C2=NOC3(CC(=O)N(c4ccc(C)cc4)C3=O)C2)cc1 (stereo not drawn) | 36.5% (inactive) |
| CC(=O)N1c2ccc(S(=O)(=O)N3CCC(C(=O)NC4CCCCC4C)CC3)cc2CC1C (stereo not drawn) | -11.2% (inactive) |
| CC1(C)Oc2ccc3ccc(=O)oc3c2/C(=N/O)C1=O | -11.1% (inactive) |
| CC(C)c1nnc(NC(=O)COC(=O)/C=C/c2ccc([N+](=O)[O-])cc2)s1 | -13.2% (inactive) |
| Cc1ccc(S(=O)(=O)NC2CCCCCC2)cc1C(N)=O | -3.95% (inactive) |
| O=C(Nc1cccnc1)c1cc(Cl)ccc1Cl | -11.4% (inactive) |
| CCC1CCCCN1C(=S)Nc1ccc(S(=O)(=O)Nc2ncccn2)cc1 (stereo not drawn) | 8.74% (inactive) |
| C[C@H](NC(=O)C1CC(=O)N(c2ccc3c(c2)OCO3)C1)C(=O)NCc1ccco1 (stereo partly drawn) | -4.62% (inactive) |
| CCC(=O)c1c[nH]c(C(=O)NCC2CCCO2)c1 (stereo not drawn) | -5.73% (inactive) |
| COc1ccc(C(=O)NC(C)c2nccs2)cc1OC1CCN(C(C)C)CC1 (stereo not drawn) | -1.47% (inactive) |
| COc1ccc(-c2nc3n(c2Br)CCC3)cc1 | 87.2% (active) |
| COc1ccc(N2CCN(C(=O)[C@@H](NC(=O)c3cc(OC)cc(OC)c3)C(C)C)CC2)cc1 | 2.67% (inactive) |
| CC1CN(C(=S)Nc2ccccc2F)CC(C)O1 (stereo not drawn) | -12% (inactive) |
| O=C(Cc1ccsc1)N1CCN(S(=O)(=O)c2cc(C(F)(F)F)cc(C(F)(F)F)c2)CC1 | -17.3% (inactive) |
| O=C(NC1CC1)c1cccc(Br)c1 | 23.6% (inactive) |
| CCOc1ccc2nc(/N=C/c3nc(-c4ccccc4)oc3O)sc2c1 | -1.97% (inactive) |
| CC(=O)Nc1ccc(NC(=O)[C@@H](NC(=O)c2cccc(C)c2)C(C)C)cc1 | -2.98% (inactive) |
| CCOC(=O)c1cc(C)nc(S(C)(=O)=O)c1C#N | 47.2% (inactive) |
| O=C(c1cc(-c2ccc(O)cc2)on1)N1CCOCC1 | 62% (active) |
| O=S(=O)(Nc1ccc2[nH]ncc2c1)c1ccccc1Cl | -6.01% (inactive) |
| COc1cccc2[nH]c(C(=O)NCCc3ccccc3)cc12 | 67.7% (active) |
| COc1cccc(C(=O)Nc2cccnc2)c1OC | 2.65% (inactive) |
| COc1cc(NC(=O)CN2C(=O)NC(C)(c3ccc(OC(F)F)cc3)C2=O)cc(OC)c1OC (stereo not drawn) | -3.05% (inactive) |
| COc1cccc(CN(C)C(=O)CC23CC4CC(CC(C4)C2)C3)c1OC | -11.5% (inactive) |
| O=C(OCCN=C1NS(=O)(=O)c2ccccc21)c1cccc([N+](=O)[O-])c1 | -7.24% (inactive) |

| Compound | inhibition |
| --- | --- |
| O=C(NCCc1ccc(Cl)cc1)c1cccc(N2CCCC2=O)c1 | 73.4% (active) |
| O=C(O)/C=C/c1ccc2c(c1)OCCO2 | -2.74% (inactive) |
| CC(=O)Nc1ccc(Nc2ncnc3c2nnn3Cc2ccccc2Cl)cc1 | -4.64% (inactive) |
| CCN(CC(=O)Nc1ccc2c(c1)OCO2)S(=O)(=O)c1ccccc1 | 2.17% (inactive) |
| CC(C)(C)c1ccccc1NC(=O)CN1C(=O)NC2(CCCC2)C1=O | -11.9% (inactive) |
| Cc1c(C(=O)NCCN(C)C)oc2ccc(S(=O)(=O)N3CCCC3)cc12 | -2.78% (inactive) |
| Cc1ccc2[nH]cc(CCNC(=O)C3CCCCC3)c2c1 | -0.198% (inactive) |
| CN=C1C=C/C(=N/N=c2\ccn(O)cc2C)C=C1C | 20.1% (active) |
| COc1ccccc1N1CCN(C(=O)CCS(=O)(=O)c2ccc3c(c2)NC(=O)C(C)S3)CC1 (stereo not drawn) | -1.86% (inactive) |
| CC(C)Oc1ccc(/C=N/NC(=O)c2nnn(-c3nonc3N)c2CN(C)C2CCCCC2)cc1 | -5.14% (inactive) |
| COc1ccc(CC(=O)Nc2c(C(N)=O)oc3ccccc23)cc1 | 9.35% (inactive) |
| O=S(=O)(Cc1nnnn1-c1ccccc1)c1ccccc1 | -12.2% (inactive) |
| CN1CCN(CC(=O)Nc2sc3c(c2C#N)CCC(C(C)(C)C)C3)CC1 (stereo not drawn) | -10.4% (inactive) |
| Cc1cc(C(=O)N/N=C/c2ccccc2[N+](=O)[O-])c(C)o1 | 72.5% (active) |
| COc1ccc(OC)c(C(=O)NC(CC(N)=O)c2ccc(N3CCC(N4CCCCC4)CC3)c([N+](=O)[O-])c2)c1 (stereo not drawn) | -6.13% (inactive) |
| Cc1nc2ccccc2cc1OCc1ccc(F)cc1 | 29.8% (active) |
| COc1ccc(NC(=O)c2cn(-c3ccccc3)nc2SC)cc1 | 43.3% (active) |
| COc1ccc(C2Nc3ccccc3C(=O)N2Cc2ccccc2)cc1Cn1nnc2ccccc21 (stereo not drawn) | -22.2% (inactive) |
| O=C(N/N=C/c1ccc([N+](=O)[O-])cc1)c1c[nH]c2ccccc12 | 35.6% (inactive) |
| CCOc1ccccc1N1CCN(C(=O)c2ccc3[nH]c(C)c(C)c3c2)CC1 | -2.3% (inactive) |
| COc1cc(/C=C(/NC(=O)c2ccccc2)C(=O)Nc2cccc(O)c2)c([N+](=O)[O-])cc1OC | -3.28% (inactive) |
| CCOC(=O)CSc1nnc(-c2ccco2)n1C | -1.54% (inactive) |
| Cc1ccc(N(C(=O)c2snc(C(N)=O)c2N)C(C(=O)NCC2CCCO2)c2c[nH]c3ccccc23)cc1 (stereo not drawn) | 23.7% (inactive) |
